Rows were chosen to be rich in hits. Some 2.1% of all compounds tested hit in one or more screens of this group.
YB-1 expression: YB-1 expression inhibition. U2OS, qRT-PCR YB-1 vs CDIP delta delta Cp, 16 h; stronger effect = higher value; zero = DMSO, each unit about twofold. AID 434959. 30,000 compounds, 0.37% hits. delta delta Cp (YB-1 minus CDIP) (test concentration not listed);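 active means delta delta Cp rounded down to an integer at or above 3, about 3 SD of DMSO wells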;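 further: higher means less YB-1 transcript or more CDIP transcript relative to DMSO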
ROS inducer: raises reactive oxygen species in U2OS cancer cells; 46,000 compounds, 2% hits; AID 624156; ROS induction (% of piperlongumine), % at 10 µM; U2OS ROS induction, H2DCF-DA fluorescence; in the data active means ROS induction above about 79%, passing the limit was not always enough;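 further: 0% = DMSO vehicle median and 100% = reference compound median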
* marks the source's active call; other numbers are inactive results; x = no result given.

SMILES | YB-1 expression | ROS inducer
CCC(Sc1nnc(N)s1)C(=O)Nc1sc2c(c1C#N)CCCC2 (stereo unspecified) | x | -4.4
COc1ccc(-c2nc3c4cnn(-c5cccc(C)c5)c4ncn3n2)cc1 | x | -5.8
N#CC1=C(N)Nc2c(c(=O)oc3ccccc23)C1c1ccc(Br)cc1 (stereo unspecified) | -0.4 | 81.0*
C[C@H]1CN([C@@H](C)CO)C(=O)Cc2cc(NC(=O)CCN3CCOCC3)ccc2O[C@@H]1CN(C)Cc1ccc(Cl)c(Cl)c1 | -0.0521 | 90.5*
CC[N+]1(CC)Cc2cc3ccccc3cc2C1 | x | -10.2
COc1ccc(CN(C)C[C@@H]2Oc3ccc(NC(=O)CCN4CCOCC4)cc3CC(=O)N([C@H](C)CO)C[C@H]2C)cc1 | 0.2 | 120.9*
Cc1ccc(CSc2nc3ccccc3c3nc(CCn4nc(C)cc4C)nn23)cc1 | x | -1.0
CN(C)CCSc1nc(-c2cccs2)cc(-c2ccc(Cl)cc2)c1C#N | x | 19.8
C[C@@H]1CN([C@@H](C)CO)C(=O)Cc2cc(NS(C)(=O)=O)ccc2O[C@@H]1CN(C)Cc1ccc(Cl)c(Cl)c1 | -0.195 | 104.5*
COc1ccc2c(c1)c(=O)oc1cc(OC(C)C)ccc12 | -0.0167 | 114.2*
O=C(c1nn2c(C(F)(F)F)cc(-c3ccccc3)nc2c1Br)N1CCN2CCCC2C1 (stereo unspecified) | x | 19.2
C[C@@H]1CN([C@@H](C)CO)C(=O)c2cc(NC(=O)Cc3cn(C)c4ccccc34)ccc2O[C@@H]1CN(C)Cc1ccccc1 | -0.449 | 13.4
CC(=O)Oc1ccc2occ(C(=O)c3ccc(Br)s3)c2c1 | 0.0255 | 29.9
Cc1cc(C)c(S(=O)(=O)N(C)CC(=O)N2CCC(C(N)=O)CC2)c(C)c1 | x | -16.5
COc1cccc(NC(=O)Nc2nncs2)c1 | x | -4.6
COc1ccc(C2=NN(S(C)(=O)=O)C(c3ccccc3OC)C2)cc1 (stereo unspecified) | 0.447 | 163.5*
COC(=O)c1cc(S(=O)(=O)NCCc2ccccc2)cn1C | x | -0.4
C[C@@H]1CCCCO[C@@H](CN(C)S(C)(=O)=O)[C@@H](C)CN([C@H](C)CO)C(=O)c2cc(NC(=O)Cc3ccccc3)ccc2O1 | -0.356 | 84.0*
Cc1ccc(Nc2nc(SCc3ccccc3)nnc2C)cc1 | x | 9.6
COCCOC(=O)N1C(=O)[C@@]2(c3cc(C#CC4(O)CCCCCC4)ccc31)[C@H](C(=O)N1CCN(c3ncccn3)CC1)[C@H]1C(=O)O[C@H](c3ccccc3)[C@H](c3ccccc3)N1[C@@H]2c1ccc(O)cc1 | 0.0826 | 17.0
C[C@@H]1CN([C@@H](C)CO)C(=O)c2cccc(NC(=O)C3CCOCC3)c2O[C@@H]1CN(C)C(=O)NC1CCCCC1 | -0.0104 | -9.6
CC(=O)OCC(=O)[C@@]1(O)[C@H](C)C[C@H]2[C@@H]3CCC4=CC(=O)C=C[C@]4(C)[C@@]3(F)[C@@H](O)C[C@@]21C | 0.233 | 8.7
C[C@@H]1CN([C@H](C)CO)C(=O)Cc2cc(NC(=O)Cc3cn(C)c4ccccc34)ccc2O[C@H]1CN(C)Cc1ccccc1 | -0.342 | 2.6
C=CCNC(=O)c1cc2c(=O)n3cccc(C)c3nc2n(CC2CCCO2)c1=N (stereo unspecified) | x | 90.1*
CCOC(=O)c1c(NC(=O)CSc2nc(C)cc(C(F)(F)F)n2)sc2c1CCCC2 | x | -3.4
CC(C)OC(=O)COc1cc2oc(=O)c3c(c2cc1Cl)CCC3 | x | 54.8
C[C@@H]1CCCCO[C@@H](CN(C)C(=O)C2CCCCC2)[C@@H](C)CN([C@H](C)CO)C(=O)c2cc(NS(=O)(=O)c3ccc(Cl)cc3)ccc2O1 | 0.621 | 100.9*
C[C@@H]1CCCCO[C@H](CN(C)C(=O)NC2CCCCC2)[C@@H](C)CN([C@H](C)CO)C(=O)c2cc(NS(=O)(=O)c3cccs3)ccc2O1 | -0.197 | 83.5*
O=C(Nc1ccc2c(c1)OCO2)c1cncc(NS(=O)(=O)c2ccccc2)c1 | x | -3.2
